Experimental data from PubChem BioAssay (NCATS).
Inconclusive results are not listed. A number with no mark means an inactive call. Activity calls are given as the source filed them. Calls follow the shape of the dose curve; as a rule, active = well fitted inhibition curve with a large enough effect; inconclusive = small, poorly fitted or top-dose-only effect; inactive = flat fitted curve, though single readings scatter.

The molecules below were run on CRL-7250 (assay: Cytotoxic Profiling of Annotated Libraries Using Quantitative High-Throughput Screening (AID 1296008; also: nearly all actives have a fitted effect of over 60% in size)). Conditions: Five cell lines viability, CellTiter-Glo ATP luminescence, 48-72 h; max response: active compounds read low.
Method in brief: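 Cytotoxicity was measured as CellTiter-Glo ATP luminescence, read after 10 min at room temperature. Compound treatment of the cells lasted 48 or 72 hr at 37 degrees Celsius in a qHTS format.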
% is scaled to controls: 0 for no effect and ±100 for the full control effect.

Row | SMILES | max response [%] | outcome
1 | COc1c(C)c(OCC=C(C)C)cc2c1CNC2=O | -2.67 | –
2 | CC(C)=CCC/C(C)=C/CO[C@@H]1O[C@H](CO[C@@H]2O[C@@H](CO)[C@H](O)[C@H]2O)[C@@H](O)[C@H](O)[C@H]1O | -10.8 | –
3 | COc1cnc(-c2ccc(Cn3c(CC(C)(C)C(=O)O)c(SC(C)(C)C)c4cc(OC[C@@H]5Cc6ccccc6N5C(C)=O)ccc43)cc2)nc1 | -2.77 | –
4 | O=C(OCC1=CC(Cl)C(O)C(OC(=O)c2ccccc2)C1O)c1ccccc1 (stereo unspecified) | 2.93 | –
5 | CC12CC(O)C(O)C=C1c1cc(O)cc(O)c1C(=O)O2 (stereo unspecified) | -7.12 | –
6 | COc1ccc(C2(O)c3ccccc3NC(=O)C2OC)cc1 (stereo unspecified) | -6.47 | –
7 | C=C(C)C(O)COc1ccc(CC(=O)O)cc1 (stereo unspecified) | -8.29 | –
8 | CN1CCc2cc(Cl)c(O)cc2[C@@H](c2cccc3c2OCC3)C1 | – | inactive
9 | CC1(CO)CC(O)C2(C)CCC3(C)C(=CCC4C5(C=O)CCC(OC6OC(C(=O)O)C(O)C(O)C6OC6OC(C(=O)O)C(O)C(O)C6O)C(C)(C)C5CCC43C)C2C1 (stereo unspecified) | – | inactive
10 | O=C(O)c1ccnc2cc(-c3nc4ccccc4n3CCN3CCCCC3)sc12 | 1.05 | –
11 | CC1(C)CC[C@]2(C(=O)O)CC[C@]3(C)C(=CCC4[C@@]5(C)CC[C@H](O[C@@H]6O[C@H](C(=O)O)[C@@H](O)[C@H](O[C@@H]7O[C@H](CO)[C@H](O)[C@H](O)[C@H]7O)[C@H]6O[C@@H]6O[C@H](CO)[C@@H](O)[C@H](O)[C@H]6O)C(C)(C)C5CC[C@]43C)[C@@H]2C1 (stereo partly specified) | 3.2 | –
